Compound activity: PubChem, The Scripps Research Institute Molecular Screening Center
PME-1 inh: PME-1 (human) inhibition. AID 2130. inhibition, % at 5.9 µM. Q9Y570. 320,000 compounds, 0.53% hits. recombinant PME-1, FP-Rh probe fluorescence polarization;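 active = inhibition above the campaign mean of all compounds plus 3 SD, cut at about 26% in these data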;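 also: competitive labeling of PME-1 active site by serine hydrolase directed probe; inhibitors block probe labeling so polarization falls and inhibition rises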
LYPLA1 counter: counter-screen for PME1 inhibitors: inhibitors of human LYPLA1; inhibition, % at 5.9 µM; 320,000 compounds, 0.16% hits; recombinant LYPLA1, FP-Rh probe fluorescence polarization;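 active = inhibition above the mean of all tested compounds plus 3 SD, set per campaign, cut at about 14% in these data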;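 also: inhibitors block serine hydrolase probe labeling of LYPLA1 so polarization falls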
GSTO1 counter: blocks human GSTO1 in RBBP9 counter-screen. P78417. recombinant GSTO1, activity-based probe fluorescence polarization. inhibition, % at 5.96 µM. 300,000 compounds, 1.1% hits;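 active = inhibition above the campaign mean inhibition plus 3 SD, cut at about 35% in these data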
LYPLA2 counter: blocks human lysophospholipase 2, a PME1 counter-screen; O95372; AID 2177; recombinant LYPLA2, FP-Rh probe fluorescence polarization; 320,000 compounds, 0.38% hits; inhibition, % at 5.9 µM;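 active = inhibition above the screen-wide mean plus 3 SD, limit set per campaign, cut at about 26% in these data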
PAD4 inh: inhibitors of human PAD4; recombinant PAD4, RCA probe fluorescence polarization; inhibition, % at 6.36 µM; 330,000 compounds, 0.41% hits;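 active = percent inhibition above a cutoff equal to the mean of all tested compounds plus 3 SD, cut at about 15% in these data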
Target sequence (Q9UM07 whole entry, looked up): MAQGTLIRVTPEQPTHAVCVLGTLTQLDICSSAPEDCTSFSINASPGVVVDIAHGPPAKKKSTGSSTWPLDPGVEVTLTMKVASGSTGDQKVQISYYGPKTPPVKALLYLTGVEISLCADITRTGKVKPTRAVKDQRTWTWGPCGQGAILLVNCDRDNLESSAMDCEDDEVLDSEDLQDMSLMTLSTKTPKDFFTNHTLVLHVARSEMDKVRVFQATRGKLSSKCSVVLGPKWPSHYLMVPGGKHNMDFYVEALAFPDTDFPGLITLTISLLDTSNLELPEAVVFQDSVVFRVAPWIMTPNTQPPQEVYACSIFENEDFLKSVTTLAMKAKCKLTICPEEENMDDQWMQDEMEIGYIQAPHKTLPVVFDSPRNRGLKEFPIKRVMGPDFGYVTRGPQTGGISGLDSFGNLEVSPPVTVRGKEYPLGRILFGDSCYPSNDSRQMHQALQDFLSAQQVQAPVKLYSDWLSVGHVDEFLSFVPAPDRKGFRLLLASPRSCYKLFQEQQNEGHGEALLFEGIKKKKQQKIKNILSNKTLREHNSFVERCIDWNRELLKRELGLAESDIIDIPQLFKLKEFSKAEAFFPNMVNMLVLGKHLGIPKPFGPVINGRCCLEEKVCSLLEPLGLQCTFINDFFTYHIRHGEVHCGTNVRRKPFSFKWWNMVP
Fam108B counter: blocks mouse Fam108B hydrolase in RBBP9 counter-screen. inhibition, % at 9.51 µM. 300,000 compounds, 0.33% hits. recombinant Fam108B, FP-Rh probe fluorescence polarization;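 active = inhibition above the screen mean inhibition plus 3 SD, computed separately per campaign, cut at about 18% in these data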;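 also: inhibitors lower polarization as less probe binds the enzyme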
GSTO1 inh conf: confirmation of human GSTO1 inhibitors. shares compounds with GSTO1 counter. recombinant GSTO1, probe fluorescence polarization. inhibition, % at 5.96 µM. 2,400 compounds, 54% hits. AID 2176;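 active = inhibition above the primary screen's cutoff, its mean inhibition plus 3 SD, cut at about 35% in these data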;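 also: loss of polarization as inhibitors block binding of rhodamine sulfonate ester activity probe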
GSTO1 ABPP inh: blocks recombinant human glutathione S-transferase omega 1 | AID 463110 | shares compounds with GSTO1 counter | 130 compounds, 30% hits | recombinant GSTO1, gel ABPP SE-Rh probe fluorescence | inhibition, % at 1 µM;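 active = inhibition of the enzyme GSTO1 above about 75%, limit read from the data; inactive = inhibition below that limit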
Numbers stand for hits; n = inactive; x = no result shown. Hits are enriched below; roughly 1.8% of the tested compounds scored in any of these assays.

SMILES	PME-1 inh	LYPLA1 counter	GSTO1 counter	LYPLA2 counter	PAD4 inh	Fam108B counter	GSTO1 inh conf	others
Oc1ccc(-c2nc(-c3ccc(O)c(O)c3)cs2)cc1	n	n	47	n	n	n	n
CCOC(=O)C1CCCN(C(=S)Nc2ccc(OC)cc2)C1 (stereo not given)	n	n	n	n	n	n	x
COc1ccc(OC)c(NC(=O)NC2(C(F)(F)F)Oc3ccccc3O2)c1	n	n	56	n	n	n	n
O=C1/C(=N\S(=O)(=O)c2cccs2)C([n+]2cccc(Cc3ccccc3)c2)=C([O-])c2ccccc21	n	n	87.0	n	n	n	83.1
COc1ccc(C(=O)N/N=C/c2ccc3cccc(O)c3n2)cc1	n	n	41	n	n	n	n
O=C(CSc1nnc(-c2ccc(Cl)cc2Cl)n1C1CCCCC1)NC1CCS(=O)(=O)C1 (stereo not given)	n	n	45	n	n	n	n
Cn1c(=O)c2ccccc2n2c(=S)[nH]nc12	n	n	n	n	n	n	x
O=C(O)/C=C\C(=O)Nc1ccc(N2CCN(c3ccc(Cl)cc3)CC2)cc1	n	n	59.2	n	n	n	n
COc1ccc(C(C(=O)NC(C)(C)C)N(C(=O)CNC(=O)c2cccs2)c2ccc(NC(C)=O)cc2)cc1OC (stereo not given)	n	n	n	n	n	n	x
CC(C)(C)c1ccc(/C=C(\C#N)C(=O)NC2CC2)cc1	n	n	n	n	n	n	x
CCCN1CCC(=O)N([C@H](CSc2ccc(Br)cc2)c2ccccc2)CC1	n	n	53	n	n	n	n
COC(=O)Cc1c(C)[nH]n(-c2cc(Cl)cc(Cl)c2)c1=O	n	n	47	n	n	n	n
O=c1cc(C(Cl)(Cl)Cl)oc2c1ccc1ccccc12	n	n	46.9	n	n	n	80.3
Cc1nn(C)c(=O)c(N)c1-c1cc(-c2ccc(Cl)c(Cl)c2)n[nH]1	n	n	n	n	n	n	x
Cc1ccc(-n2c(C)cc(/C=C3\SC(=O)NC3=O)c2C)cc1	n	n	n	n	n	n	x
Cc1cc(C)n2nc(C(=O)OCC(=O)N3C(C)CCCC3C)nc2n1 (stereo not given)	n	n	n	n	n	n	x
CNC(=O)COC(=O)c1cc(-c2ccco2)nc2ccccc12	n	n	40	n	n	n	n
COc1ccc(NS(=O)(=O)c2ccc3c(c2)N(C(C)=O)CCO3)c(OC)c1	n	n	n	n	n	n	x
Cc1ccc2c(c1)c1c3n2CCN(C(=O)CCl)C3CCC1 (stereo not given)	n	n	93	n	n	n	93	GSTO1 ABPP inh=85
COc1cc(NCCCCCCCN)c2ncccc2c1	n	n	45.5	n	26.8	n	59.8
COc1ccc(-c2cc3c(=O)n(CC(=O)Nc4ccc(Cl)cc4)ncn3n2)cc1	n	n	n	n	n	n	x
Cc1c(N=c2c(=O)c3ccccc3c2=O)c(=O)n(-c2ccccc2)n1C	n	n	57.0	n	n	n	76.8
CC(N=Cc1cccc(O)c1O)c1ccccc1 (stereo not given)	n	n	77.0	n	n	n	53.7
Cc1ccccc1C(=O)NCC(=O)NNC(=O)c1cccc(Cl)c1	n	n	x	n	n	x	x
CN(C)S(=O)(=O)c1ccc(Cl)c(NC(=O)COC(=O)c2ccc(O)cc2)c1	n	n	n	n	n	n	x
SMILES	PME-1 inh	LYPLA1 counter	GSTO1 counter	LYPLA2 counter	PAD4 inh	Fam108B counter	GSTO1 inh conf	others
O=[N+]([O-])c1cccc(N(CC2CO2)S(=O)(=O)c2ccccc2)c1 (stereo not given)	n	n	101	n	n	n	98	GSTO1 ABPP inh=n
CCOC(=O)C1=C(C)OC(N)=C(C#N)C1c1cc2c(cc1[N+](=O)[O-])OCO2 (stereo not given)	n	n	46	n	n	n	n
Cc1ccc2c3c(cccc13)-c1ccccc1C2=O	n	n	n	n	n	n	x
O=C(N/N=C/c1ccc([N+](=O)[O-])o1)c1cn(-c2ccccc2)nc1-c1ccc(Cl)cc1	n	n	n	n	n	n	x
CCOc1cc(C2C3=C(CCCC3=O)N(CCC(=O)O)C3=C2C(=O)CCC3)ccc1OS(=O)(=O)c1ccc(C)cc1	n	n	78	n	n	n	70
Cn1c(=O)c2ccccc2n2c(CCl)nnc12	n	n	80	n	n	n	86	GSTO1 ABPP inh=n
Cc1ccc(CNC(=O)c2ccc3c(=O)[nH]c4c(C(=O)NCC5CCCO5)sc(=S)n4c3c2)cc1 (stereo not given)	n	n	n	n	n	n	x
COCCNC(=O)NC1(C(F)(F)F)Oc2ccc(Cl)cc2O1 (stereo not given)	n	n	38	n	n	n	n
O=C1CCN2C=Nc3cccc4ccc1c2c34	n	n	40	n	n	n	n
O=C1NC(=O)/C(=C/c2cccc3ccccc23)S1	n	n	n	n	n	n	x
CCSc1nc2sc3c(c2c(=O)[nH]1)CC(C)(CC)OC3 (stereo not given)	n	n	n	n	n	n	x
CC(C)(C)c1ccc(S(=O)(=O)/N=C2\C=C(NS(=O)(=O)c3ccccc3)C(=O)c3ccccc32)cc1	n	n	71	n	n	n	67
COC(CNC(=O)c1ccc2c(c1)ncn2-c1ccc(C)cc1C)OC	n	n	n	n	n	n	x
Cc1ccc(NC(=O)CSc2nnc(CNC(=O)c3ccco3)n2C)cc1	n	n	n	n	n	n	x
CC1CC/C(=N/Nc2ccccc2)C(=O)N1 (stereo not given)	n	n	n	n	n	n	x
CC1=C(CC(=O)c2ccc(Cl)cc2)C(=O)c2ccccc2C1=O	n	n	44.5	n	n	n	n
COc1ccc(CC(=O)NCc2ccc3c(c2)cc(C)n3C)cc1OC	n	n	n	n	n	n	x
COC(=O)c1cccc(-c2ccc(C(c3c(C)[nH][nH]c3=O)c3c(C)[nH][nH]c3=O)o2)c1	n	n	59.0	n	n	n	54.1
C/C(=N\NC(=O)C(=O)N/N=C(\C)c1cccc(O)c1)c1cccc(O)c1	n	n	n	n	n	n	x
Cc1ccc(NC2=C(N3CCCCC3)C(=O)c3ccccc3C2=O)cc1	n	n	65.2	n	n	n	45.5
COC1=CC(=O)CC(C)C12Oc1cc(OC)cc(OC)c1C2=O (stereo not given)	n	n	47	n	n	n	n
Cc1ccc(NC(=O)Cc2nc(CCl)cs2)cc1	n	n	58	n	n	n	95	GSTO1 ABPP inh=87
COc1ccc(NC(=O)C(c2ccccn2)N(C(C)=O)c2ccc(C)cc2)cc1 (stereo not given)	n	n	n	n	n	n	x
CC(=O)N1CCN(C(=O)c2ccc3oc(CCCc4ccccc4)nc3c2)CC1	n	n	n	n	n	n	x
